Screening results (PubChem BioAssay)
FLuc modulator – inhibits or activates purified firefly luciferase, miR-21 counter-screen; P08659; purified FLuc, Km substrates, luminescence inhibition; Potency, µM (series often up to 57.5 µM), inactives show at the highest dose activity change, negative = inhibition, most hits filed as inhibitors; hit rate 6.9% among 360,000;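 further: plate controls were vehicle for no effect and reference inhibitor for full effect; nearly all actives have a fitted effect of over 55% in size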
Target sequence (P08659 whole entry, looked up): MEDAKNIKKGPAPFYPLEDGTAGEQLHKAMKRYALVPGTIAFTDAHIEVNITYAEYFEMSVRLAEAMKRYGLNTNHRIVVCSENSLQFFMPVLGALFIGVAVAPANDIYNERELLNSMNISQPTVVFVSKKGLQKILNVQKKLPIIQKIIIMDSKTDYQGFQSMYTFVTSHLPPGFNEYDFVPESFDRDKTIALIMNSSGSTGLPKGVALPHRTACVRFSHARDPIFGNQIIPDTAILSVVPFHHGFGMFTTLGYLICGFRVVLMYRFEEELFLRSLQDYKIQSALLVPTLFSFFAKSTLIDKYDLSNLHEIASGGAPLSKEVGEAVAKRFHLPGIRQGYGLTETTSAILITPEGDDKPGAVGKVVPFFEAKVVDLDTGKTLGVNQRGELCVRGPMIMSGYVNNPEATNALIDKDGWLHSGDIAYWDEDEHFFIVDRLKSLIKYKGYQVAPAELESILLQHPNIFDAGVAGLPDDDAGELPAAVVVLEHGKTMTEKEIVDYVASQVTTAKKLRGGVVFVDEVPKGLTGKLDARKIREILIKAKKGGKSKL
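Biochemical qHTS of compounds, final roughly 60 µM downward over six points, against 10 nM purified firefly luciferase using Km concentrations of substrates (10 uM D-luciferin, 10 uM ATP) in Tris acetate pH 7.5 buffer; luminescence output.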
SMN2 splice up – increases expression of the SMN2 splice variant. AID 1458. HEK293 SMN2-luciferase splicing reporter, luminescence, 30-36 h. hit rate 2.8% among 210,000. Potency, µM (titrated, usually from 46.1 µM), without a hit: top-dose activity change, positive = activation, actives largely listed as activators; further: % of control where 0% means no effect; nearly all actives have a fitted effect of over 55% in size
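HEK293 cells carry an SMN2 minigene-luciferase reporter in which exon 7 inclusion puts luciferase in frame. Cells were seeded at 2000 cells/well, attached for 10-12 hours, then exposed to compounds for 30-36 hours at 37C before ONE-Glo luminescence.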
Luc counter – Kinase-Glo luciferase inhibition (counter-screen); Kinase-Glo luciferase, ATP luminescence, 8 min; AID 1379; Q27757; hit rate 0.28% among 200,000; Potency, µM (top dose mostly 38.3 µM), without a hit: top-dose activity change, negative = inhibition, actives largely listed as inhibitors; further: on the % scale 0 is the no-effect control and ±100 the full control effect; nearly all actives have a fitted effect of over 60% in size
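Luminescence was the read-out, taken after 8-minute incubation at ambient temperature. Luciferase turned over luciferin with 10 uM ATP in imidazole pH 7.2 buffer containing KCl, MgCl2, Tween 20 and BSA.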
Rab9 prom act – activators of Rab9 promoter; Huh7 Rab9 promoter-luciferase reporter, luminescence, 24 h; Potency, µM (highest dose often 9.22 µM), for the others: at the top dose activation, negative = inhibition, hits mostly activators; hit rate 2.8% among 320,000; AID 485297; further: % of control where 0% means no effect; nearly all actives have a fitted effect of over 60% in size
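Quantitative HTS format; Huh7 Rab9-luciferase reporter cells (1500/well) receive compound 2 h post-plating, incubate 24 h at 37 °C, then get luciferase reagent for 10 min before luminescence reading.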
NPC1 promoter act – activators of NPC1 promoter; Huh7 NPC1 promoter luciferase reporter, 24 h; Potency, µM (top dose mostly 9.22 µM), inactives show at the top dose activation, usual class: activators; hit rate 2.4% among 320,000; further: % of control where 0% means no effect; nearly all actives have a fitted effect of over 60% in size
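Cells: Huh7 expressing luciferase under the NPC1 promoter, 1500/well. Seeded 2 h, compound added, incubated 24 h at 37 °C. Luciferase reagent, 10 min ambient, then luminescence.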
ELG1 genotoxic – genotoxicity induction in ELG1-luciferase HEK293T cells | hit rate 1.3% among 330,000 | HEK293T ELG1-luciferase reporter, luminescence, 16 h | Potency, µM (doses to about 46 µM), without a hit: at the top dose activity change, positive = activation, usual class: activators; further: % of control where 0% means no effect; nearly all actives have a fitted effect of over 60% in size
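Luminescence read-out: rising ELG1-luciferase signal, reflecting elevated ELG1 protein under genetic stress, flags genotoxic compounds. Cells were treated for 16 hr at 37 °C before ONE-Glo detection.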
Numbers without * were called inactive; ? = inconclusive; . = no result given; [ ] = dose if it differs, or a comment. Rows were chosen to be rich in hits. Some 7.5% of all compounds tested hit in one or more screens of this group. The call rests on the fitted dose curve; in most records, active means well fitted curve in the direction sought with a large enough effect; inconclusive means small, poorly fitted or top-dose-only effect, or another doubt; inactive means no such curve, though single readings can be large; an effect the other way counts as inactive or inconclusive. Potency means the concentration at half of the fitted maximal effect.

SMILES	FLuc modulator	SMN2 splice up	Luc counter	Rab9 prom act	NPC1 promoter act	ELG1 genotoxic
COCCCNC(=O)CCCN1C(=O)CCn2nc(-c3cn(C)c4ccccc34)cc21	-1.5%	.	.	.	.	.
COc1ccccc1CCCNC(=O)C1CCC(=O)N(Cc2ccccc2F)C1 (stereo not drawn)	21.3µM*	.	.	3.98µM*	2.82µM*	?
O=S(=O)(c1ccc(Cl)c(NC(=S)N/N=C/c2ccc(O)cc2)c1)N1CCOCC1	16.9µM*	-62.8%	-1.4%	1.0%	-6.7%	-6.0%
COc1ccc(/C=N/Nc2nccnc2Cl)c(OC)c1	10.7µM*	27.1%	12.6µM*	?	16.4%	?
COc1ccc(OC)c(C2CC(=O)Nc3cc(OC)c(OC)c(OC)c32)c1 (stereo not drawn)	7.2%	?	-3.6%	-4.8%	-0.3%	18.4µM*
CCNC(=O)c1ccc(C)c(-n2c(C)nc3cccnc32)c1	1.0%	.	.	.	.	.
c1ccc(-c2noc(CC3CCCCC3)n2)cc1	9.53µM*	16.3%	-3.1%	?	18.1%	?
COc1ccc2c(c1)C(=NN)c1cc(OC)ccc1-2	10.7µM*	-10.0%	4.0%	?	28.8%	3.7%
C=CCc1c(C)nc(-c2ccccc2)nc1N/N=C(\C)c1ccc(N)cc1	12µM*	-29.1%	-0.7%	-17.5%	-4.6%	-0.6%
O=C(OCc1ccc([N+](=O)[O-])cc1)c1ccc2ccccc2n1	-13.1%	.	.	-1.5%	0.2%	3.3%
O=C(O)c1ccccc1N/N=C\c1ccnc2ccccc12	0.169µM*	5.01µM*	-2.5%	?	0.355µM*	0.581µM*
CCOc1ccc(NC(=O)c2cccc3c2C(=O)N(CCOC)C3)cc1	6.75µM*	-7.5%	-2.9%	20.8%	7.3%	14.7%
Nc1nn(-c2ccccc2)nc1C(=O)OCc1ccccc1	15.1µM*	29.8%	.	18.1%	12.9%	?
COC(=O)c1ccc(NC(=O)CCOc2ccccc2)cc1	-13.9%	3.6%	0.4%	-1.7%	-3.0%	15.7%
Cc1ccc(Cl)cc1N1CCN(S(=O)(=O)c2ccc3oc(=O)c4ncn(C)c4c3c2)CC1	3.4%	-13.1%	.	.	.	.
COc1ccc(NC(=S)Nc2ccccn2)c(OC)c1	?	11.2µM*	6.4%	?	?	?
COCCNC(=O)c1c(NC(=O)c2cc(=O)c3cc(Cl)ccc3o2)sc2c1CCCC2	-2.8%	-2.1%	.	.	.	.
CSc1nnc(-c2cc3c(s2)-c2ccccc2CC3)o1	4.78µM*	17.8µM*	0.6%	?	11.8%	?
Oc1ccc(C=Nc2cccc3ccccc23)c(O)c1	-0.9%	.	.	16.2%	-2.0%	-1.5%
O=C(NS(=O)(=O)Nc1ccccc1)C1=C(N2CCCC2)COC1=O	.	.	.	.	.	1.0%
Cc1cc(NC(=O)c2ccc(-c3ccccc3F)o2)no1	15.1µM*	12.6µM*	-0.6%	4.47µM*	3.55µM*	?
O=C1CN(c2ccccc2)C(=S)N1C(=O)c1ccccc1	23.9µM*	.	.	3.98µM*	?	?
O=C(Nc1cccnc1)c1ccc(Oc2ccccc2)cc1	3.38µM*	-5.0%	-10.7%	?	?	4.11µM*
Cc1ccc(-n2ncc3c(NC(C)c4ccccc4)ncnc32)cc1 (stereo not drawn)	6.01µM*	.	.	.	.	.
c1ccc(Oc2cc(-c3ccccc3)ncn2)cc1	15.1µM*	?	-4.0%	?	?	?
SMILES	FLuc modulator	SMN2 splice up	Luc counter	Rab9 prom act	NPC1 promoter act	ELG1 genotoxic
Cc1cc(NC(=O)c2ccccc2F)on1	?	?	-18.8%	18.1%	19.1%	?
CCS(=O)(=O)c1ccc2oc(Nc3ccccc3Br)nc2c1	9.53µM*	.	.	2µM*	2.51µM*	10.3µM*
O=C(Cn1c(-c2cccs2)cc2ccccc21)NCCCN1CCN(c2ccccc2F)CC1	3.3%	.	.	.	.	.
CCN(CC)c1ccc(/C=C/c2nc3ccccc3s2)cc1	0.601µM*	-89.7%	-11.6%	3.7%	?	0.461µM*
Cc1ccc(C2=NN(S(C)(=O)=O)C(c3ccc4nccnc4c3)C2)cc1 (stereo not drawn)	?	12.6µM*	2.5%	?	?	?
CC(=O)Nc1c(C(=O)O)oc2ccccc12	4.0%	-5.5%	1.8%	-6.8%	2.0%	3.4%
COc1ccc(-c2nnc(-c3ccccc3)o2)cc1OC	8.49µM*	.	.	1.78µM*	2.24µM*	?
COc1ccc(-c2noc(CSCC(=O)Nc3cc(OC)c(OC)c(OC)c3)n2)cc1OC	-1.8%	.	.	.	.	.
COc1ccc(C(=O)Nc2ccccc2C(=O)N/N=C/c2ccco2)cc1	0.477µM*	.	2.82µM*	?	16.0%	?
C/C(=N/NS(=O)(=O)c1ccc(C)cc1)c1cccc(NC(=O)c2cccc(Cl)c2)c1	16.9µM*	-13.3%	-8.9%	-5.1%	-1.1%	-11.0%
Cc1nc(SCC(=O)N(C)C2(C#N)CCCCC2)c2ccccc2n1	23.9µM*	.	.	-8.0%	-0.2%	-6.0%
CCCN1C=CC(=C2C(=O)c3ccccc3C2=O)C=C1	0.0675µM*	-79.0%	4.47µM*	0.0003µM*	3.16e-05µM*	-7.1%
O=C(O)c1ccccc1-c1noc(-c2ccccc2F)n1	9.53µM*	.	.	2µM*	3.55µM*	.
CN(Cc1nc2ccccc2n1C)c1ccccc1	-12.9%	.	.	5.2%	-0.3%	4.4%
CC(C)(C)c1ccc(C(=O)Nc2cc(-c3ccccc3)nn2-c2ccccc2)cc1	0.3%	.	.	.	.	.
O=C(O)c1ccc(OCc2ccc(C(=O)O)o2)cc1	-14.7%	.	.	11.3%	3.5%	5.0%
CCOc1ccc(CCNC(=O)CCCc2cc(-c3ccc(OCC)cc3)on2)cc1	-7.9%	-0.4%	.	.	.	.
O=C(NCc1ccc(Cl)cc1)c1cc(-c2ccco2)on1	-1.8%	.	.	12.9%	1.2%	5.0%
O=C(Nc1ccc(F)cc1F)c1csc(-c2cccs2)n1	6.75µM*	?	-1.7%	?	-0.1%	-5.2%
N/C(Cc1ccc(Cl)c(Cl)c1)=N\OC(=O)c1cccs1	-12.2%	8.6%	0.2%	0.4%	-2.9%	-0.4%
C=CCn1c(=S)[nH]c2scc(-c3cccs3)c2c1=O	13.5µM*	-78.8%	3.1%	0.6%	-3.1%	-20.6%
CCCCOc1ccc(C(=O)NC)cc1	-14.3%	-5.7%	0.2%	1.1%	11.3%	?
CCCCN(CC)C(=O)C1CCCN(c2ncnc3c2nc2n3CCCCC2)C1 (stereo not drawn)	0.4%	.	.	.	.	.
Cc1ccc(Cl)cc1NS(=O)(=O)c1ccc(N2CCCCS2(=O)=O)cc1	-17.1%	.	.	.	.	.
O=C(Nc1c(C(=O)O)oc2ccccc12)c1ccc(C(F)(F)F)cc1	9.53µM*	.	.	.	.	.
FC(F)Oc1ccc(C2N=C(c3ccccc3)NO2)cc1 (stereo not drawn)	4.78µM*	.	.	1.58µM*	2.82µM*	?
N/C(=N\OC(=O)COc1ccc(Cl)cc1Cl)c1ccccn1	0.757µM*	.	-8.1%	0.708µM*	0.794µM*	1.16µM*
Cc1ccc(-c2nn(-c3ccccc3)cc2/C=N/NC(=O)c2ccncc2)o1	12µM*	14.1µM*	1.0%	1.8%	-4.0%	?
